The results in this text go back to PubChem BioAssay (NCATS).

“And” between values parts separate entries of the source, which are not always exact repeats. Equal entries are not always repeated. Records with an inconclusive call do not appear. A structure can be active in one record and inactive in another. The source made the active and inactive calls. Calls come from the whole dose curve; as a rule, active = well fitted cell-killing curve with a large enough effect; inconclusive = small, poorly fitted or top-dose-only effect, or effect the other way; inactive = no such curve, though single readings can be large or run the other way.
Potency is the fitted concentration of half-maximal effect.

One assay in a line: Quantitative High-Throughput drug screen in 47 multiple myeloma cell lines against the NCATS MIPE library collection: MM1S_ATCC cell viability assay (AID 1918980).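 For viability (% of control): 100% = wells with DMSO only and 0% = wells with media only.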 Note: nearly all actives have a fitted effect of over 45% in size. As to conditions: MM1S myeloma viability, CellTiter-Glo ATP luminescence, 48 h; series mostly up to 45.8 µM; viability (% of control): at the top concentration. The method, boiled down: (§1)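 Plated at 500 cells per well, myeloma lines received MIPE 4.0 compounds by pin tool. Following 48 h culture at 37 °C, CellTiter-Glo luminescence gave viability relative to DMSO and media-only controls.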
Consider `O=C(C1CC1)N1CC[C@@H](Cn2c(-c3ccc(-c4ccc5occc5c4)cc3)nc3cnccc32)C1`, for which the “viability (% of control)” value was 114% (inactive).

Turning to `Cc1cc(Nc2nc(N[C@@H](C)c3ncc(F)cn3)ncc2Cl)n[nH]1`, the Potency is 3.32 µM (active).

`Cn1cnc2c(F)c(Nc3ccc(Br)cc3Cl)c(C(=O)NOCCO)cc21`: the Potency was 7.43 µM (active).

With `O=S(=O)(N=Cc1c(O)ccc2ccccc12)c1cccs1`, the Potency was 0.0209 µM (active).

The nature of the next assay: Quantitative High-Throughput drug screen in 47 multiple myeloma cell lines against the NCATS MIPE library collection: MM1R_ATCC cell viability assay (AID 1918981). Note: nearly all actives have a fitted effect of over 35% in size. As to conditions: MM1R multiple myeloma cells, CellTiter-Glo viability, 48 h; series mostly up to 45.8 µM; viability (% of control): at the top concentration. In short, it runs like this: as §1
On the technique in general: In ATP-based viability assays light output follows the ATP content of the culture.
As for `CCn1c(-c2nonc2N)nc2c(C#CC(C)(C)O)ncc(OC[C@H]3CCCNC3)c21`, the Potency is 0.0418 µM (active).

For `c1ccc([C@H]2CN3CCSC3=N2)cc1`, the “viability (% of control)” value was 115% (inactive).

Take `Cc1[nH]c(=O)c(C#N)cc1-c1ccncc1`: the “viability (% of control)” value was 119% (inactive).

`NC(=O)c1ccc(I)c([N+](=O)[O-])c1`: the Potency is 23.5 µM (active).

On to `N[C@@H]1CONC1=O`, for which the “viability (% of control)” value is 125% (inactive).

For the molecule `CCOc1ccc(Cc2cc([C@@H]3O[C@H](CO)[C@@H](O)[C@H](O)[C@@H]3O)ccc2Cl)cc1`, the “viability (% of control)” value was 114% (inactive).

For the molecule `OCCn1cc(-c2cnc3nnn(Cc4ccc5ncccc5c4)c3n2)cn1`, the Potency is 18.7 µM (active).

`C[C@]1(c2nc3c(C(N)=O)cccc3[nH]2)CCCN1`: the “viability (% of control)” value was 83.8% (inactive).

Take `Cc1cccc(-c2[nH]c(C(C)(C)C)nc2-c2ccc3nccnc3c2)n1`: the Potency was 20.9 µM (active).

As to `CN(C)c1ccc(Nc2nc(N)n(C(=O)c3c(F)cccc3F)n2)cc1`, the Potency was 18.7 µM (active).

Regarding `N=c1nc(N2CCCCC2)cc(N)n1O`, the “viability (% of control)” value was 123% (inactive).

With `CC(C)(C)NCC(O)c1ccc(O)c(CO)c1` (centres undefined), the Potency is 0.0264 µM (active).

For `CC1(C)CNc2cc(NC(=O)c3cccnc3NCc3ccncc3)ccc21`, the Potency was 20.9 µM (active).

Regarding `O=C1[C@H](Cc2ccc(O)cc2)N2C(=O)CCN(C(=O)NCc3ccccc3)[C@H]2CN1Cc1cccc2ccccc12`, the Potency was 3.32 µM (active).

With `Cc1ccnc(NS(=O)(=O)c2ccc(NC(=O)Nc3ccc(S(=O)(=O)Nc4nccc(C)n4)cc3)cc2)n1`, the “viability (% of control)” value was 111% (inactive).

For `COCCNCCCn1c(C(=O)CF)c(-c2ccc(C)cc2)c2c(N)ncnc21`, the Potency is 2.64 µM (active).

For the molecule `NC(=O)c1cnccn1`, the “viability (% of control)” value was 138% (inactive).

Regarding `CNCc1ccc(-c2[nH]c3cc(F)cc4c3c2CCNC4=O)cc1`, the “viability (% of control)” value was 96.8% (inactive).

In the case of `Cc1cn[nH]c1`, the Potency was 0.132 µM (active).

Consider `CC(C=CC1=C(C)CCCC1(C)C)=CC=CC(C)=CC(=O)O`, for which the Potency was 14.8 µM (active).

For `O=C1CCc2cc(OCCCCc3nnnn3C3CCCCC3)ccc2N1`, the “viability (% of control)” value is 123% (inactive).

With `CCOc1cc(N2CCC(O)CC2)ccc1Nc1ncc2c(n1)N(C)c1ccccc1C(=O)N2C`, the Potency is 16.6 µM (active).

For the molecule `Cc1cc(Nc2nc(N[C@@H](C)c3ncc(F)cn3)ncc2Cl)n[nH]1`, the Potency was 26.4 µM (active).

For the molecule `Cn1cnc2c(F)c(Nc3ccc(Br)cc3Cl)c(C(=O)NOCCO)cc21`, the Potency was 18.7 µM (active).

With `COc1ccc([C@@H]2CC(=O)c3c(O)cc(O[C@@H]4O[C@H](CO[C@@H]5O[C@@H](C)[C@H](O)[C@@H](O)[C@@H]5O)[C@@H](O)[C@H](O)[C@@H]4O)cc3O2)cc1O`, the “viability (% of control)” value is 134% (inactive).

For the molecule `O=S(=O)(N=Cc1c(O)ccc2ccccc12)c1cccs1`, the “viability (% of control)” value was 102% (inactive).

`COc1cc(Nc2ncc3c(n2)-c2ccc(Cl)cc2C(c2c(F)cccc2OC)=NC3)ccc1C(=O)O`: the “viability (% of control)” value is 87.3% (inactive).

Another assay can be described thus: Quantitative High-Throughput drug screen in 47 multiple myeloma cell lines against the NCATS MIPE library collection: LP1_DSMZ cell viability assay (AID 1918982). Note: nearly all actives have a fitted effect of over 35% in size. The conditions noted are these: LP1 myeloma viability, CellTiter-Glo ATP luminescence, 48 h; series mostly up to 45.8 µM; viability (% of control): at the top concentration. In short, it runs like this:
as §1
As to `c1ccc([C@H]2CN3CCSC3=N2)cc1`, the “viability (% of control)” value was 114% (inactive).

On to `NC(=O)c1ccc(I)c([N+](=O)[O-])c1`, for which the “viability (% of control)” value was 116% (inactive).

As for `CCOc1ccc(Cc2cc([C@@H]3O[C@H](CO)[C@@H](O)[C@H](O)[C@@H]3O)ccc2Cl)cc1`, the “viability (% of control)” value was 102% (inactive).

Take `OCCn1cc(-c2cnc3nnn(Cc4ccc5ncccc5c4)c3n2)cn1`: the “viability (% of control)” value was 69.7% (inactive).

With `CN(C)c1ccc(Nc2nc(N)n(C(=O)c3c(F)cccc3F)n2)cc1`, the Potency was 16.6 µM (active).

Take `CNC[C@H](O)c1cccc(O)c1`: the “viability (% of control)” value was 101% (inactive).

For `N=c1nc(N2CCCCC2)cc(N)n1O`, the “viability (% of control)” value is 114% (inactive).

On to `CCN(CC)CCCC(C)Nc1nc(C)cc(Nc2ccc3nc(C)cc(N)c3c2)n1` (centres undefined), for which the “viability (% of control)” value was 73.3% (inactive).

`CNCc1ccc(-c2[nH]c3cc(F)cc4c3c2CCNC4=O)cc1`: the “viability (% of control)” value is 88.5% (inactive).

Consider `O=C1CCc2cc(OCCCCc3nnnn3C3CCCCC3)ccc2N1`, for which the “viability (% of control)” value is 115% (inactive).

With `COc1ccc([C@@H]2CC(=O)c3c(O)cc(O[C@@H]4O[C@H](CO[C@@H]5O[C@@H](C)[C@H](O)[C@@H](O)[C@@H]5O)[C@@H](O)[C@H](O)[C@@H]4O)cc3O2)cc1O`, the Potency result was “inactive”.

Consider `O=S(=O)(N=Cc1c(O)ccc2ccccc12)c1cccs1`, for which the “viability (% of control)” value is 78.7% (inactive).

Turning to `COc1cc(Nc2ncc3c(n2)-c2ccc(Cl)cc2C(c2c(F)cccc2OC)=NC3)ccc1C(=O)O`, the “viability (% of control)” value is 73% (inactive).

A short description of the next assay: Quantitative High-Throughput drug screen in 47 multiple myeloma cell lines against the NCATS MIPE library collection: KMS28PE_JCRB cell viability assay (AID 1918983). Note: nearly all actives have a fitted effect of over 35% in size. As to conditions: KMS28PE multiple myeloma viability, CellTiter-Glo ATP, 48 h; series mostly up to 45.8 µM; viability, % of DMSO control: at the top concentration. In short, it runs like this:
as §1
In the case of `CCn1c(-c2nonc2N)nc2c(C#CC(C)(C)O)ncc(OC[C@H]3CCCNC3)c21`, the Potency is 0.296 µM (active).

On to `c1ccc([C@H]2CN3CCSC3=N2)cc1`, for which the “viability, % of DMSO control” value is 134% (inactive).

Regarding `Cc1[nH]c(=O)c(C#N)cc1-c1ccncc1`, the “viability, % of DMSO control” value was 138% (inactive).

As for `NC(=O)c1ccc(I)c([N+](=O)[O-])c1`, the “viability, % of DMSO control” value was 135% (inactive).

In the case of `CCc1cc(Nc2nccc(-c3c(-c4ccc(OC)c(C(=O)Nc5c(F)cccc5F)c4)nc4ccccn34)n2)c(OC)cc1N1CCC(N2CCN(S(C)(=O)=O)CC2)CC1`, the Potency was 26.4 µM (active).

Regarding `CCOc1ccc(Cc2cc([C@@H]3O[C@H](CO)[C@@H](O)[C@H](O)[C@@H]3O)ccc2Cl)cc1`, the “viability, % of DMSO control” value was 131% (inactive).

Turning to `OCCn1cc(-c2cnc3nnn(Cc4ccc5ncccc5c4)c3n2)cn1`, the “viability, % of DMSO control” value was 177% (inactive).

As for `C[C@]1(c2nc3c(C(N)=O)cccc3[nH]2)CCCN1`, the “viability, % of DMSO control” value is 113% (inactive).

In the case of `CNC[C@H](O)c1cccc(O)c1`, the “viability, % of DMSO control” value is 140% (inactive).

On to `N=c1nc(N2CCCCC2)cc(N)n1O`, for which the “viability, % of DMSO control” value is 151% (inactive).

As for `C[C@H](NC(=O)Cc1cc(F)cc(F)c1)C(=O)N[C@@H]1C(=O)N(C)c2ccccc2-c2ccccc21`, the “viability, % of DMSO control” value was 150% (inactive).

For `O=C1[C@H](Cc2ccc(O)cc2)N2C(=O)CCN(C(=O)NCc3ccccc3)[C@H]2CN1Cc1cccc2ccccc12`, the Potency is 9.35 µM (active).

Turning to `CCN(CC)CCCC(C)Nc1nc(C)cc(Nc2ccc3nc(C)cc(N)c3c2)n1` (centres undefined), the “viability, % of DMSO control” value is 141% (inactive).

Turning to `Cc1ccnc(NS(=O)(=O)c2ccc(NC(=O)Nc3ccc(S(=O)(=O)Nc4nccc(C)n4)cc3)cc2)n1`, the “viability, % of DMSO control” value was 108% (inactive).

For the molecule `COCCNCCCn1c(C(=O)CF)c(-c2ccc(C)cc2)c2c(N)ncnc21`, the “viability, % of DMSO control” value is 163% (inactive).

In the case of `NC(=O)c1cnccn1`, the “viability, % of DMSO control” value was 135% (inactive).

As to `CNCc1ccc(-c2[nH]c3cc(F)cc4c3c2CCNC4=O)cc1`, the “viability, % of DMSO control” value is 165% (inactive).

In the case of `Cc1cn[nH]c1`, the Potency is 0.0743 µM (active).

Consider `CC(C=CC1=C(C)CCCC1(C)C)=CC=CC(C)=CC(=O)O`, for which the Potency result was “inactive and 9.35 µM (active)”.

`O=C1CCc2cc(OCCCCc3nnnn3C3CCCCC3)ccc2N1`: the “viability, % of DMSO control” value was 113% (inactive).

`CCOc1cc(N2CCC(O)CC2)ccc1Nc1ncc2c(n1)N(C)c1ccccc1C(=O)N2C`: the Potency was 16.6 µM (active).

For `O=C(C1CC1)N1CC[C@@H](Cn2c(-c3ccc(-c4ccc5occc5c4)cc3)nc3cnccc32)C1`, the “viability, % of DMSO control” value is 111% (inactive).

For the molecule `Cc1cc(Nc2nc(N[C@@H](C)c3ncc(F)cn3)ncc2Cl)n[nH]1`, the Potency is 20.9 µM (active).

`Cn1cnc2c(F)c(Nc3ccc(Br)cc3Cl)c(C(=O)NOCCO)cc21`: the Potency was 9.35 µM (active).

With `COc1ccc([C@@H]2CC(=O)c3c(O)cc(O[C@@H]4O[C@H](CO[C@@H]5O[C@@H](C)[C@H](O)[C@@H](O)[C@@H]5O)[C@@H](O)[C@H](O)[C@@H]4O)cc3O2)cc1O`, the Potency entry is “inactive”.
